This is part of a sample that, as a whole, favours compounds with a hit. Of some 79,000 tested, about 15% had one in any assay. No stated cut-off is given here; in the data, active means growth inhibition above about 70%; inactive means the rest.
Columns and labels:
[1] = NCI Yeast Anticancer Drug Screen. Data for the rad50 strain (AID 155);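 further: 0% = growth of vehicle-only cultures of the same strain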; conditions: S. cerevisiae rad50 strain growth inhibition; at 50.0 µM; stronger effect = higher value
Method in brief: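 Vehicle-treated cultures provide the reference for the growth inhibition reported for compound-exposed, repair-deficient yeast.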

[2] = NCI Yeast Anticancer Drug Screen. Data for the mec2-1 strain (AID 157); conditions: S. cerevisiae mec2-1 strain, at 50.0 µM, stronger effect = higher value
Method in brief: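 Test agents were screened against the mec2-1 yeast strain, with defined DNA repair or cell cycle alteration. Growth was scored as inhibition against vehicle-only controls.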

[3] = NCI Yeast Anticancer Drug Screen. Data for the sgs1 mgt1 strain (AID 161);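 further: 0% = growth of cultures given vehicle only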; conditions: S. cerevisiae sgs1 mgt1 strain, at 50.0 µM, stronger effect = higher value
Method in brief: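 Genetically altered yeast, compound exposure, growth inhibition relative to vehicle.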

[4] = NCI Yeast Anticancer Drug Screen. Data for the cln2 rad14 strain (AID 165);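 further: 0% = growth equal to vehicle treated cultures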; conditions: S. cerevisiae cln2 rad14 strain, at 50.0 µM, stronger effect = higher value
Method in brief: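 Growth of compound-exposed yeast (cln2 rad14 genotype) measured and expressed as inhibition relative to vehicle.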

[5] = NCI Yeast Anticancer Drug Screen. Data for the bub3 strain (AID 167); conditions: S. cerevisiae bub3 mutant strain, at 50.0 µM, stronger effect = higher value
Method in brief: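 Mutant yeast screening strain plus compound; vehicle-treated cultures serve as the 0% inhibition reference.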

[6] = NCI Yeast Anticancer Drug Screen. Data for the mlh1 rad18 strain (AID 175); conditions: S. cerevisiae mlh1 rad18 strain growth inhibition; at 50.0 µM; stronger effect = higher value
Method in brief: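 In this whole-cell yeast screen, a strain with altered DNA damage repair is challenged with compound, and its growth is measured against matched vehicle-treated controls.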

Measured: growth inhibition

CC(C)(C)OC(=O)N(CCCCNC(=O)c1ccccc1)CCCNC(=O)c1ccccc1
inactive: [1] 13.4% | [2] -8.5% | [3] -30% | [4] -26.5% | [5] -36.5% | [6] -64%

Cc1cc([N+](=O)[O-])cc(C)c1N
inactive: [1] 1.6% | [2] -11% | [3] 3.3% | [4] -15% | [5] -4.5% | [6] 7.15%

O=C(O)c1cc(O)c(O)c(Cl)c1
inactive: [1] 10.3% | [2] 6.15% | [3] 4.1% | [4] -9% | [5] 6.6% | [6] 5.05%

COc1ccc(CN2CCCN(Cc3ccc(OC)cc3OC)C2c2ccc(N(C)C)cc2)c(OC)c1
inactive: [1] 39.9% | [2] 14.5% | [3] 21.1% | [4] 3.6% | [5] 15.7% | [6] 12.1%

O=[N+]([O-])c1ccc(N/N=C/c2ccccn2)nc1
inactive: [1] 8.1% | [2] -6.1% | [3] 10.1% | [4] -7.7% | [5] 6% | [6] 5.4%

O=P(c1ccccc1)(c1ccccc1)c1ccccc1OCCCO
inactive: [1] 8.3% | [2] 3.2% | [3] 4.35% | [4] 24.8% | [5] 4.4% | [6] 3.15%

NC(=O)C(=CNc1nc(-c2ccc(Cl)c(Cl)c2)cs1)C(N)=O
inactive: [1] -53.9% | [2] -45.1% | [3] -29.4% | [4] -17.2% | [5] -6.5% | [6] -8.25%

CC(=O)N(Cl)c1ccc(N=Nc2ccccc2)cc1F
inactive: [1] 24.5% | [2] 15.1% | [3] 32.5% | [4] -9.7% | [5] -7.7% | [6] 6.8%

C[N+](C)(CCO)CCN1c2ccccc2Sc2ccccc21
inactive: [1] -3.1% | [2] -17.5% | [3] 10.2% | [4] -23.6% | [5] -14.6% | [6] -3.7%

O=S(=O)(c1cnccc1N1CCN(CCO)CC1)N1CCCC1
inactive: [1] 6.4% | [2] -11.2% | [3] 8.5% | [4] -7.6% | [5] 3.05% | [6] -1.5%

c1ccc(Nc2ccc3ccccc3n2)cc1
inactive: [1] 40.6% | [2] 4.75% | [3] 40.5% | [4] 14% | [5] -1.8% | [6] 16.4%

O=C(Nc1cc(Cl)ccc1Cl)c1ccccc1Cl
inactive: [1] 2.9% | [2] -6.7% | [3] 14.8% | [4] 8.85% | [5] 19.9% | [6] 20.5%

Cc1ccc(S(=O)(=O)NN=C2CC3C4CCC5C4CC3C25)cc1 (stereo not given)
inactive: [1] 21.9% | [2] -4.5% | [3] 15.9% | [4] 12% | [5] -13.5% | [6] 7.1%

O=C(NCCCCNCCCNC(=O)OCc1ccccc1)OCc1ccccc1
inactive: [1] 14.7% | [2] -4.2% | [3] -2.65% | [4] -8.55% | [5] -20.4% | [6] -59.8%

COc1cc(CNCCO)cc(OC)c1
inactive: [1] 22.2% | [2] 8.8% | [3] -1.35% | [4] -15.1% | [5] 19.6% | [6] 13%

CCOC(=O)CC1=Nc2ccccc2SC1
inactive: [1] -28.4% | [2] -31.2% | [3] -14.8% | [4] -12.8% | [5] -22.6% | [6] -28.6%

CCOC(=O)c1c[nH]c2ccc3c(nc(C)n3C)c2c1=O
inactive: [1] -7.95% | [2] -1.05% | [3] -5.2% | [4] 11.9% | [5] -21.4% | [6] -47.5%

CN(C)c1ccc(C=C(C(=O)c2ccccc2)C(=O)c2ccccc2)cc1
inactive: [1] 9.45% | [2] 1.9% | [3] 0.75% | [4] 8.6% | [5] 20.1% | [6] 37%

CCNc1ccc(Cl)cc1[N+](=O)[O-]
inactive: [1] -28.8% | [2] -66.2% | [3] 11.9% | [4] -6.95% | [5] -33.4% | [6] -26.6%

CC(C)(C)OC(=O)NC1CCC(C(C)(C)C)CC1 (stereo not given)
inactive: [1] 1.95% | [2] -2.95% | [3] -4% | [4] 8.65% | [5] 7.9% | [6] 24.1%

— PubChem BioAssay (NCI)
